From PubChem BioAssay (NCI) come the findings set out here.

About 83,000 compounds went through this panel and 20% of them were active in at least one assay; those are over-represented in the sample as a whole.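 Method: cells in 96-well plates; compound added at one concentration; 48 h incubation; percent growth measured; values under 10 scored active.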 Unmarked numbers belong to inactive results. The source made the active and inactive calls.

Some test systems named below: DU-145 prostate; K-562 leukemia; MDA-MB-231 breast; RXF 393 renal; SF-268 CNS; SF-539 CNS; UACC-257 melanoma; M14 melanoma; HCT-15 colon; HT29 colon; SNB-75 CNS; SNB-19 CNS; U251 CNS; SK-MEL-5 melanoma; UACC-62 melanoma; LOX IMVI melanoma; SK-MEL-28 melanoma; SF-295 CNS; PC-3 prostate.
Holding throughout (assay): NCI-60 one-dose screen, 48 h (100 = growth as untreated, 0 = no growth, -100 = all killed)
Holding throughout (settings): 10 µM

On to `CC(=O)Nc1ccc(S(=O)(=O)N/N=C(\C)c2ccc(C)cc2C)cc1`, for which the growth in the experiment with DU-145 prostate is 112%; in the experiment on K-562 leukemia, 94.9%; in the experiment on MDA-MB-231 breast, 113%; in the experiment with RXF 393 renal, 129%; in the experiment on SF-268 CNS, 104%; with SF-539 CNS, 98.3%. Also, the growth in the experiment on UACC-257 melanoma was 95.1%; in the experiment on M14 melanoma it was 106%; with HCT-15 colon, 100%; in the experiment on HT29 colon it was 105%; in the experiment with SNB-75 CNS, 77.4%; in the experiment with SNB-19 CNS, 101%. Further, the growth in the experiment with U251 CNS was 104%; with SK-MEL-5 melanoma it was 113%; in the experiment on UACC-62 melanoma it was 107%; in the experiment on LOX IMVI melanoma, 106%; with SK-MEL-28 melanoma, 108%.
As to `C[n+]1c2ccccc2nc2ccccc21`, the growth was -59.4% (active) with DU-145 prostate; 25.5% in the experiment on K-562 leukemia; -2.35% (active) with MDA-MB-231 breast; 24.3% in the experiment on RXF 393 renal; 20.7% with SF-268 CNS; 23.4% in the experiment on SF-295 CNS. In addition, the growth in the experiment with SF-539 CNS is 29.1%; with M14 melanoma, -55.7% (active); in the experiment with HCT-15 colon it was 21.3%; in the experiment with HT29 colon it was 21.2%; with SNB-75 CNS it was 22.8%; in the experiment with U251 CNS, 4.11% (active). Besides, the growth is 7.71% (active) in the experiment on PC-3 prostate; 3.8% (active) in the experiment with SK-MEL-5 melanoma; -34.3% (active) with UACC-62 melanoma; -36.5% (active) in the experiment on LOX IMVI melanoma; -2.36% (active) in the experiment with SK-MEL-28 melanoma.
Take `Cc1nn(-c2ccccc2)c2nc(Cl)c(C=O)c(-c3ccccc3)c12`: the growth in the experiment with DU-145 prostate is 101%; in the experiment with K-562 leukemia, 77.3%; in the experiment with MDA-MB-231 breast it was 96.5%; in the experiment with RXF 393 renal, 105%; in the experiment with SF-268 CNS, 90.2%; with UACC-257 melanoma, 98.3%. Also, the growth in the experiment with M14 melanoma was 111%; with HCT-15 colon, 94.8%; in the experiment with HT29 colon it was 56.7%; in the experiment on SNB-75 CNS it was 106%; in the experiment with SNB-19 CNS, 95.6%; in the experiment on U251 CNS, 92.8%. Moreover, the growth in the experiment on PC-3 prostate was 77.4%; in the experiment with SK-MEL-5 melanoma it was 87.1%; in the experiment with UACC-62 melanoma it was 79.4%; in the experiment with LOX IMVI melanoma, 86.9%; in the experiment with SK-MEL-28 melanoma, 107%.
On to `Cc1ccc(C(C)C)c(O)c1NC(=O)OC(C)C`, for which the growth was 107% in the experiment on DU-145 prostate; 114% in the experiment with K-562 leukemia; 106% in the experiment on MDA-MB-231 breast; 108% in the experiment on RXF 393 renal; 93.8% with SF-268 CNS; 101% in the experiment with SF-295 CNS. Also, the growth in the experiment on UACC-257 melanoma is 91.7%; in the experiment with M14 melanoma it was 96.6%; with HCT-15 colon it was 92.2%; in the experiment with SNB-75 CNS, 77.5%; with SNB-19 CNS, 99.4%; in the experiment on U251 CNS, 105%. Moreover, the growth is 85.5% with PC-3 prostate; 97.6% in the experiment on SK-MEL-5 melanoma; 92% in the experiment on UACC-62 melanoma; 99.4% in the experiment on LOX IMVI melanoma; 101% in the experiment with SK-MEL-28 melanoma.
Consider `CCn1cc(C(=O)O)c(=O)c2cc(F)c(N3CCNCC3)cc21`, for which the growth is 106% with DU-145 prostate; 96.6% in the experiment with K-562 leukemia; 100% in the experiment with MDA-MB-231 breast; 118% with RXF 393 renal; 103% in the experiment on SF-268 CNS; 93% in the experiment with SF-295 CNS. The growth in the experiment with UACC-257 melanoma was 106%; in the experiment with M14 melanoma, 117%; in the experiment with HCT-15 colon, 102%; in the experiment on HT29 colon it was 109%; with SNB-75 CNS it was 98.2%; in the experiment on SNB-19 CNS it was 101%. In addition, the growth in the experiment with U251 CNS was 101%; in the experiment with PC-3 prostate, 102%; with SK-MEL-5 melanoma, 99.3%; in the experiment on LOX IMVI melanoma, 98.7%; in the experiment on SK-MEL-28 melanoma, 115%.
Turning to `COc1cc(-c2ccc(N=Nc3ccc4c(S(=O)(=O)O)ccc(N)c4c3O)c(OC)c2)ccc1N=Nc1ccc2c(S(=O)(=O)O)ccc(N)c2c1O`, the growth is 122% with DU-145 prostate; 121% in the experiment on K-562 leukemia; 106% with MDA-MB-231 breast; 93.3% in the experiment with RXF 393 renal; 102% in the experiment with SF-268 CNS; 102% with SF-539 CNS. For the same molecule, the growth in the experiment with UACC-257 melanoma was 109%; with M14 melanoma, 107%; in the experiment with HCT-15 colon, 110%; with HT29 colon, 105%; with SNB-75 CNS it was 70.9%; in the experiment with SNB-19 CNS it was 110%. The growth with U251 CNS was 107%; in the experiment with PC-3 prostate it was 98.7%; with SK-MEL-5 melanoma, 105%; with LOX IMVI melanoma it was 102%; in the experiment with SK-MEL-28 melanoma it was 103%.
Regarding `OC(CCN1CCCC1)(c1ccccc1)C1CCCCC1` (centres undefined), the growth in the experiment with DU-145 prostate was 108%; with K-562 leukemia it was 117%; with MDA-MB-231 breast, 104%; in the experiment on RXF 393 renal, 103%; in the experiment with SF-268 CNS, 95.9%; with SF-295 CNS it was 100%. Moreover, the growth in the experiment on UACC-257 melanoma is 109%; in the experiment on M14 melanoma, 99.6%; in the experiment on HCT-15 colon, 92.4%; in the experiment on HT29 colon, 101%; in the experiment on SNB-75 CNS, 84%; in the experiment with SNB-19 CNS, 107%. Moreover, the growth in the experiment on U251 CNS is 105%; in the experiment with PC-3 prostate it was 98.6%; in the experiment with SK-MEL-5 melanoma, 89.8%; with LOX IMVI melanoma it was 99.9%; in the experiment with SK-MEL-28 melanoma it was 105%.
Take `CC[N+](CC)=c1ccc2nc3c(cc(NCc4ccccc4)c4ccccc43)oc-2c1`: the growth was -95.8% (active) in the experiment with DU-145 prostate; -26.1% (active) with K-562 leukemia; -69.6% (active) with MDA-MB-231 breast; -91.4% (active) with RXF 393 renal; -15.9% (active) with SF-268 CNS; -98.9% (active) in the experiment with SF-295 CNS. The growth is -87% (active) with SF-539 CNS; -98.4% (active) in the experiment on UACC-257 melanoma; -74.4% (active) in the experiment on M14 melanoma; -45.8% (active) in the experiment with HCT-15 colon; -62.9% (active) in the experiment on HT29 colon; -79.7% (active) with SNB-19 CNS. Moreover, the growth with U251 CNS is -95% (active); in the experiment on PC-3 prostate, -19% (active); in the experiment on SK-MEL-5 melanoma, -97.4% (active); in the experiment with UACC-62 melanoma, -73% (active); in the experiment on LOX IMVI melanoma, -64.2% (active).
In the case of `S=C1N(c2ccccc2)CN(C2CCCCC2)CN1c1ccccc1`, the growth with DU-145 prostate was 107%; in the experiment with K-562 leukemia it was 101%; with MDA-MB-231 breast it was 98.2%; with RXF 393 renal it was 109%; with SF-268 CNS, 118%; with SF-539 CNS, 88.1%. For the same molecule, the growth is 2.41% (active) with UACC-257 melanoma; 100% in the experiment with M14 melanoma; 95.3% in the experiment on HCT-15 colon; 99.5% in the experiment on HT29 colon; 90.1% in the experiment with SNB-75 CNS; 95.3% in the experiment on SNB-19 CNS. Besides, the growth is 98.5% with U251 CNS; 84% with PC-3 prostate; 97.9% in the experiment on SK-MEL-5 melanoma; 97.7% in the experiment on UACC-62 melanoma; 95.6% in the experiment on LOX IMVI melanoma; 104% in the experiment on SK-MEL-28 melanoma.
